Drawing on PubChem BioAssay AID651784 (National Center for Advancing Translational Sciences (NCATS), 2012), this text covers activity change, negative = inhibition and Potency for 38 compounds.

The structures appear in SMILES notation. Inconclusive results are not listed. Activity calls are given as the source filed them. Calls follow the shape of the dose curve; as a rule, active = well fitted inhibition curve with a large enough effect; inconclusive = small, poorly fitted or top-dose-only effect; inactive = no such curve, though single readings can be large or run the other way.
Potency is read from the fitted curve at half-maximal effect.

The experiment can be described thus: Acumen qHTS Assay for Inhibitors of the mTORC1 Signaling Pathway in MEF (Tsc2-/-, p53-/-) Cells: Hit Validation.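 Also: phospho-rpS6 Ser235/236 immunofluorescence normalized to propidium iodide cell count; nearly all actives have a fitted effect of over 65% in size.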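 As to activity change, negative = inhibition: cells exposed to compound for 24 hours; plate controls were DMSO for no effect and 7.5 nM rapamycin control for full effect.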 Conditions: Acumen imaging; activity change, negative = inhibition: at 37.3 µM (top of the series). In general terms: Quantitative high-throughput screening tests each substance at several concentrations.
On to `Cc1cccc(CSCCNC(=O)CN(c2ccccc2)S(=O)(=O)N(C)C)c1`, for which the activity change, negative = inhibition is 3.74%.
As to `Cc1ccc(-c2nnc(Nc3cccc(Cl)c3)c3ccccc23)cc1S(=O)(=O)N1CCN(C)CC1`, the activity change, negative = inhibition was -42.6%.
Same read-out and setting: the result for `COc1ccc(NC(=O)c2c(NC(=O)COc3ccccc3)sc3c2CCC(C)C3)cc1` (stereo not drawn) reads 6.92%.
With `Cc1cccc(OCC(O)Cn2c(=N)n(CCN3CCCCC3)c3ccccc32)c1` (stereo not drawn), the Potency is 5.85 µM (active).
As to `Cc1ccccc1C(=O)N1CCN(CCc2ccccn2)CC1`, the activity change, negative = inhibition is -26.5%.
Still for that read-out and setting: for `Cc1ccc2occ(CC(=O)Nc3ccc(Cl)c(C(F)(F)F)c3)c2c1` the value was -19.2%.
As for `CCc1ccc(NC(=O)Cn2c(=O)n(-c3ccc(OC)cc3)c(=O)c3ccc(C(=O)NCc4ccc(C)cc4)cc32)cc1`, the Potency is 4.65 µM (active).
Still for that read-out and setting: for `Cc1cccc(N2CCN(c3ncnc4c3nc3n4CCCCC3)CC2C)c1` (stereo not drawn) the value was 3.29 µM (active).
For the compound `O=C(CN1C(=O)C(c2ccc(F)cc2)=NC12CCCCCC2)Nc1ccccc1Cl`, the activity change, negative = inhibition turned out to be 12.4%.
Still for that read-out and setting: for `COc1ccc(NC(=O)CSc2c3c(nc4ccccc24)CCC3)c(OC)c1` the value was 11.1%.
Still for that read-out and setting: the result for `CC(C)c1ccc(NS(=O)(=O)c2ccc3nc(-c4ccccc4)[nH]c3c2)cc1` reads -0.821%; that for `CCc1ccc(S(=O)(=O)c2c(C(=O)c3ccc(C)c(C)c3)cnc3ccccc23)cc1`, 5.96%.
Take `O=C(CCOc1ccccc1)N(Cc1cccnc1)c1nc2c(F)cccc2s1`: the Potency was 11.7 µM (active).
Same read-out and setting: for `CCn1c2ccccc2c2cc(CN3CCN(Cc4ccc(Cl)cc4)CC3)ccc21` the value was 14.7 µM (active).
Regarding `CCN(C(=O)C(NS(=O)(=O)c1ccc(Br)s1)c1ccccc1)c1ccc(C)c(C)c1` (stereo not drawn), the activity change, negative = inhibition is -46.3%.
On to `CCCC1=Nc2cc(C(=O)NC3CCCC3)ccc2Sc2ccc(C)cc21`, for which the Potency was 1.17 µM (active).
Same read-out and setting: for `CCOC(=O)c1ccc(-c2ccc(/C=C(\C#N)c3nc4ccc(C)cc4[nH]3)o2)cc1` the value was 4.14 µM (active).
For `COc1ccc2cc(CNc3ccccc3)c(=O)n(CC(=O)Nc3ccc(C)cc3C)c2c1`, the activity change, negative = inhibition is -44%.
Still for that read-out and setting: for `Cc1ccc(-c2noc(CCC(=O)N(C)c3ccccc3F)n2)cc1` the value was 5.93%.
In the case of `CCOc1ccccc1NC(=O)c1cn(C2CCCC2)c(=O)c2c1c1ccccc1n2C`, the activity change, negative = inhibition is -10.9%.
Turning to `CCCc1oc2ccc(NS(=O)(=O)c3ccc(OCC)cc3)cc2c1C(=O)OCC`, the Potency is 4.14 µM (active).
Regarding `C#CCN1C(=O)C(O)(CC(=O)c2ccc(OC)c(OC)c2)c2cc(Br)ccc21` (stereo not drawn), the activity change, negative = inhibition is -24.1%.
Take `O=C(NCC1CCN(Cc2cccc(Cl)c2)CC1)Nc1ccc(F)c(Cl)c1`: the Potency was 9.27 µM (active).
On to `CCSc1oc(-c2ccc(F)cc2)nc1S(=O)(=O)c1ccc(C)cc1`, for which the activity change, negative = inhibition was -25.8%.
Still for that read-out and setting: the result for `COc1ccc(-c2[nH]nc3nc(-c4cc(OC)c(OC)c(OC)c4)cc(C(=O)O)c23)cc1` reads 15.4%; that for `COc1ccc(-c2ccc(CCC(=O)O)n2-c2ccccc2O)cc1`, -2.33%.
Same read-out and setting: for `COc1cccc(-n2c(-c3ccco3)nc3c(cnn3-c3ccc(C)cc3)c2=O)c1` the value was 15.6%; for `COc1cccc(-n2c(-c3ccc(C)cc3)cc3c2CC(C)(C)CC3=O)c1`, -34.9%.
`Cc1cccc(C)c1Nc1sc(C(=O)c2ccccc2)c(N)c1S(=O)(=O)c1ccccc1`: the Potency was 2.61 µM (active).
As for `Cc1nn(CCCC(=O)NCc2ccccc2)c(=O)c2c1sc1ccccc12`, the activity change, negative = inhibition was 13.7%.
Consider `CCOC(=O)N1CCN(Cc2nc3cc(NC(=O)CC(C)C)ccc3n2C(C)C)CC1`, for which the Potency is 2.61 µM (active).
Consider `CCOc1cccc(C2CC(=O)Nc3cc4c(cc32)OCCO4)c1` (stereo not drawn), for which the activity change, negative = inhibition is -113%.
The same measure, in the same setting: for `Cc1ccccc1Oc1nc2ccccn2c(=O)c1/C=C(\C#N)c1nc2ccccc2[nH]1` the value was 2.47%.
As to `Cc1ccc(CN2C(=O)C(=O)c3cc(Br)cc(C)c32)cc1`, the Potency was 9.27 µM (active).
Still for that read-out and setting: the result for `CCOC(=O)c1c(NC(=O)c2nc(S(C)(=O)=O)ncc2Cl)sc(C(C)=O)c1C` reads 4.14 µM (active).
Same read-out and setting: the result for `COc1ccc(OC)c(Nc2c3c(nc4ccccc24)CCC3)c1` reads 3.29 µM (active).
In the case of `CCCOCc1cc(CN2CCN(c3ccccc3OC)CC2)c(O)c2ncccc12`, the activity change, negative = inhibition was -93.6%.
The same measure, in the same setting: for `CCN(CC)S(=O)(=O)c1ccc(NC(=O)CCc2c(C)nc3cc(-c4ccc(Cl)cc4)nn3c2C)cc1` the value was -101%.
